The values that follow come from PubChem BioAssay AID924 (National Center for Advancing Translational Sciences (NCATS), 2007).

The campaign covered roughly 130,000 compounds. About 1,200 (0.92%) were called active. Not shown: some 3% with an inconclusive outcome. The full list was thinned out, with actives kept by preference. Unmarked numbers belong to inactive results. Calls come from the whole dose curve; as a rule, active = well fitted cell-killing curve with a large enough effect; inconclusive = small, poorly fitted or top-dose-only effect; inactive = no such curve, though single readings can be large or run the other way.
Potency is the fitted concentration of half-maximal effect.

This assay in a line: qHTS Screen for Compounds that Selectively Target Cancer Cells with p53 Mutations: Cytotoxicity of p53ts Cells at the Permissive Temperature.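 For activity change, negative = cytotoxicity: 0% = DMSO and -100% = full killing by reference compound.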 Note: nearly all actives have a fitted effect of over 55% in size. Particulars: H1299-p53A138V at 32C, ATP luminescence viability, 24 h; series mostly up to 46.1 µM; activity change, negative = cytotoxicity: at the top concentration. An excerpt:
NIH Chemical Genomics Center [NCGC] NIH Molecular Libraries Screening Centers Network [MLSCN] MLSCN Grant: 1 X01 MH079844-01 Assay Submitter (PI): Dr. SUN, YI, University of Michigan NCGC Assay Overview: Synthetic Lethal Screen for Compounds to Kill Cancer Cells with p53 Mutation. Tumor suppressor gene p53 serves as a major cellular barrier against tumorigenesis. […] The goal of this screening is to identify small molecule probes that selectively kill cancer cells with mutations in p53. This screening was carried out using two lines of H1299 lung cancer cells. The H1299-p53 A138V line express a temperature sensitive p53 mutant (p53ts) in which the mutant p53 protein (A138V) is in the mutant confirmation when grown at 39C (the nonpermissive temperature) and in the wild type conformation when grown at 32C (the permissive temperature). A H1299-neo line (p53 null) grown at both 39C and 32C were used as counter-screens to filter out false positive associated with temperature shifting. The small molecular compounds that selectively target mutant p53-containing cancer cells were selected as candidate probes for further study. A cytotoxicity assay based on the measurement of ATP contents in cells was used in this screen. Concentration-responses of all the compounds in the library collection were determined in qHTS using the cell lines and temperature conditions as above.
NCGC Assay Protocol Summary: Both the H1299-p53A138V and H1299-neo cell lines were provided by Dr.Yi Sun, a PI at the University Michigan. The cells were maintained and cultured at 37C. The resuspended frozen cells were used to plate the cells in the 1536-well assay plates at a density of 600 cells per well in 5 ul medium. The assay plates with the cells were incubated at 37C for 16 to 30 hours before the experiments. The library compounds in DMSO solution were added to the cells in assay plates and incubated 24 hours at 39C (for mutant p53 conformation) or 32C (for normal p53 conformation as control). An ATP_lite assay kit (PerkinElmer) was used to determine the cell viability. Tomaxifen (100uM) was used as the positive control for cell killing. Data were normalized to the controls for basal activity (DMSO only) and 100% killing (100uM tamoxifen). AC50 values were determined from concentration-response data modeled with the standard Hill equation. P53 assay protocol: 1. Reagent; 5 uL H1299-p53A138V or H1299-neo cell cells/well 2. Time; overnight; 37C incubation 3. Compounds; 23 nL; 5.9 nM to 46 uM 4. Controls; 23 nL; Tamoxifen 100 uM 5. Time; 24 hr; 37C incubation 6. Reagent; 3 uL; ATP_Lite reagent 7. Time; 20 min; Room Temperature 8. Detection; Luminescence; Viewlux plate reader Keywords: p53, synthetic lethal, cancer, cell viability, cytotoxicity, H1299 cell line, luminescence, MLSMR, MLSCN, NIH Roadmap, qHTS, NCGC
Regarding `COc1ccc(-c2nc(-c3ccccc3)no2)c(OC)c1`, the Potency was 5.01 µM (active).

Consider `Cc1ccc(C(=O)Nc2ccc3[nH]c(=O)c(=O)[nH]c3c2)cc1`, for which the “activity change, negative = cytotoxicity” value is -3.12%.

As for `COc1cc(NC(=O)C2CCN(c3cnccn3)CC2)cc(OC)c1`, the “activity change, negative = cytotoxicity” value is 4.51%.

As to `CC1CCc2noc(NC(=O)c3ccc([N+](=O)[O-])cc3)c2C1` (stereo unspecified), the “activity change, negative = cytotoxicity” value was 2.83%.

`COc1ccc(-c2nc3sc(CCNS(=O)(=O)c4ccc(F)c(C)c4)c(C)n3n2)cc1`: the “activity change, negative = cytotoxicity” value is -7.31%.

On to `Cc1ccc(S(=O)(=O)/N=C(/Nc2ccccn2)c2ccc(Cl)cc2)cc1`, for which the “activity change, negative = cytotoxicity” value is -19.2%.

Turning to `CCOc1cc(C(=O)Nc2ncccn2)cc(OCC)c1OCC`, the “activity change, negative = cytotoxicity” value was -3.26%.

As for `CCn1c(C)c(C)c2cc(C(=O)N3CCN(c4cccc(C)c4C)CC3)ccc21`, the “activity change, negative = cytotoxicity” value is -5.04%.

As for `COc1ccc(-c2nnc(SCC(=O)Nc3ccc(C(C)C)cc3)nc2-c2ccc(OC)c(OC)c2)cc1OC`, the “activity change, negative = cytotoxicity” value was 19.3%.

On to `COC(=O)c1cc(NC(=O)CCc2c(C)nc3c4c(C)cc(C)nc4nn3c2C)cc(C(=O)OC)c1`, for which the “activity change, negative = cytotoxicity” value is 8.69%.

With `CC(=O)c1ccc(NC(=O)c2nc(-c3ccc(C)cc3)n3c2CCCCC3)cc1`, the “activity change, negative = cytotoxicity” value was 8.72%.

On to `CCc1ccc(NC(=O)CN2CCSc3ccc(S(=O)(=O)N4CCCC4)cc32)cc1`, for which the “activity change, negative = cytotoxicity” value is 10.3%.

`CCNC(=O)c1cc2n(n1)CCCN(Cc1ccc(C)cc1)C2=O`: the “activity change, negative = cytotoxicity” value is 4.64%.

On to `CCc1ccc2oc(-c3ccc(NC(=O)c4cc5ccccc5o4)cc3)nc2c1`, for which the “activity change, negative = cytotoxicity” value is -9.08%.

In the case of `NS(=O)(=O)c1ccc(CCNC(=O)CCCCCn2c(=O)[nH]c3ccccc3c2=O)cc1`, the “activity change, negative = cytotoxicity” value was 5.53%.

In the case of `Cc1nc2ccccc2n1C(=O)N1CCOCC1`, the “activity change, negative = cytotoxicity” value is -6.66%.

Take `Cc1nc(-c2ccc(NC(=O)c3cccs3)cc2)cs1`: the Potency was 1.26 µM (active).

On to `O=C1CCCc2cc(S(=O)(=O)N3CCCC(C(=O)NCc4ccccc4)C3)ccc2N1` (stereo unspecified), for which the “activity change, negative = cytotoxicity” value was -8.7%.

Turning to `CCOc1ccc(-c2nonc2NC(=O)c2oc3ccc(C)cc3c2C)cc1OCC`, the “activity change, negative = cytotoxicity” value was -3.06%.

Turning to `CCC(CC)c1nn2cc(-c3ccccc3)nc2s1`, the Potency is 5.01 µM (active).

As for `Cc1ccsc1C(=O)OCC(=O)c1cc(C)n(CC2CCCO2)c1C` (stereo unspecified), the Potency is 5.01 µM (active).

`CCN(C(=O)Cn1c(=O)nc(-c2ccccc2)c2cc(Cl)ccc21)c1cccc(C)c1`: the “activity change, negative = cytotoxicity” value is 13.2%.

With `Cc1ccc(Cl)cc1NC(=O)CCS(=O)(=O)c1ccc(Br)s1`, the “activity change, negative = cytotoxicity” value is 6.48%.

For `O=C(Nc1cc(C(F)(F)F)ccc1Cl)c1ccc2c(c1)CCN2S(=O)(=O)c1ccccc1`, the “activity change, negative = cytotoxicity” value is 4.42%.

Consider `CCOc1ccc(NC(=O)CN(Cc2ccccc2)S(=O)(=O)c2ccc(Cl)cc2)cc1`, for which the “activity change, negative = cytotoxicity” value is -9.94%.

On to `CCc1ccc(-c2nnn(Cc3nn[nH]n3)n2)cc1`, for which the “activity change, negative = cytotoxicity” value is -29.7%.

With `COc1ccc(OCC(=O)Nc2cccc(C(=O)OCc3cc(=O)n4nc(C)sc4n3)c2)cc1`, the “activity change, negative = cytotoxicity” value is -8.09%.

Turning to `CCc1ccc(CNC(=O)c2cc3cc4ccc(OC)cc4nc3o2)cc1`, the “activity change, negative = cytotoxicity” value was 3.47%.

Regarding `CC(=O)Nc1ccc(NC(=O)c2cc3sccc3n2Cc2ccc(F)cc2)cc1`, the “activity change, negative = cytotoxicity” value was -24.9%.

For the compound `COc1ccc(-c2cc3ccc(OCc4nn[nH]n4)cc3oc2=O)cc1`, the Potency was 10 µM (active).

As for `Cc1ccnc(NC(=O)c2ccc(NC(=O)c3ccco3)cc2)c1`, the “activity change, negative = cytotoxicity” value was -29.1%.

Turning to `CCC(=O)NC(=Nc1nc2ccccc2s1)NC(=O)CC`, the Potency was 15.8 µM (active).

Turning to `Cc1ccsc1C(=O)OCC(=O)c1cc2ccccc2o1`, the “activity change, negative = cytotoxicity” value is -15.9%.

As for `COc1ccc(-n2ncc3c(N4CCc5ccccc54)ncnc32)cc1`, the “activity change, negative = cytotoxicity” value was -11.5%.

Take `CCOc1ccc(NC(=O)Nc2cc(C)on2)cc1`: the “activity change, negative = cytotoxicity” value is -22.8%.

For the compound `COc1cccc(NC(=O)CSC2=Nc3ccccc3C3=NC(CC(=O)NC4CCCCC4)C(=O)N23)c1` (stereo unspecified), the “activity change, negative = cytotoxicity” value was -4.48%.

`O=C(NC1CCCCC1)c1ccc(Cn2c(SCc3ccccc3)nc3cccnc32)cc1`: the “activity change, negative = cytotoxicity” value is -24.1%.

`C/C(=C\C(=O)c1ccccc1)Nc1cccc(O)c1`: the Potency was 10 µM (active).

For `Cc1c(C(=O)NCc2ccccc2Br)oc2ccc3c(c12)C(=O)CC(C)(C)O3`, the Potency was 12.6 µM (active).

As to `COc1ccc(CNC(=O)c2ccc3c(O)c(S(=O)(=O)c4ccccc4)c(=O)[nH]c3c2)cc1`, the “activity change, negative = cytotoxicity” value is 4.43%.

For `COc1ccc(-n2c(=O)c3c(c4cc(OC)ccc4n3C)n(Cc3cccc(C)c3)c2=O)cc1`, the “activity change, negative = cytotoxicity” value is -4.55%.

`CCOc1ccccc1NC(=O)CN1CCCN(Cc2cccc(Cl)c2)S1(=O)=O`: the “activity change, negative = cytotoxicity” value is 8.18%.

Take `CCc1ccc(CNC(=O)C2CCN(c3nn4cc(-c5ccc(F)cc5)nc4s3)CC2)cc1`: the “activity change, negative = cytotoxicity” value is -3.23%.

On to `Cc1csc(-c2nc3ccccc3n2C)n1`, for which the Potency is 15.8 µM (active).

In the case of `CC1(C)CC(=O)c2cc(OCC(=O)NCC3CCCO3)ccc2O1` (stereo unspecified), the “activity change, negative = cytotoxicity” value was -7.04%.

`COc1ccccc1CNC(=O)c1ccc(NC(=O)N2CC(C)Sc3ccccc32)cc1` (stereo unspecified): the “activity change, negative = cytotoxicity” value was -4.08%.

For `O=C(Cn1nnc(-c2ccccc2)n1)NCc1ccccc1`, the “activity change, negative = cytotoxicity” value is 0.275%.

For `O=C(Nc1cccnc1)c1ccc2c(c1)OCO2`, the “activity change, negative = cytotoxicity” value was -11.3%.

As to `Cc1ccc(NC(=O)c2cccc(N(C)C)c2)cc1NC(=O)c1ccc(O)cc1`, the Potency was 12.6 µM (active).

As for `CCOc1ccc(CNCCSc2nnnn2C)cc1`, the “activity change, negative = cytotoxicity” value was -5.3%.

As for `COc1ccc(Cn2ccnc2SCC(=O)NCc2ccco2)cc1`, the “activity change, negative = cytotoxicity” value is -3.47%.
